High-throughput results from PubChem.
TbPYK inhibitor = qHTS of Trypanosoma Brucei Inhibitors; TbPYK enzyme, Kinase-Glo Plus ATP luminescence, 45 min; Potency, µM (titrated, usually from 76.8 µM), for the others: at the top dose activity, negative = inhibition, most hits filed as inhibitors; 410,000 compounds, 0.12% hits; note: % is set by controls: 0 for no effect and ±100 for the full control effect; nearly all actives have a fitted effect of over 50% in size
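Readout: single end-point luminescence (Kinase-Glo Plus, 10 min). Reaction conditions were TbPYK/substrate plus 130 uM ADP, 45 min at RT, pH 7.2 TEA buffer. No-enzyme wells served as controls, and data were normalized before concentration-response fitting.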
RE007 growth inh = qHTS Assay for Inhibitors of the HIV-1 protein Vpr; 360,000 compounds, 0.21% hits; Potency, µM (series often up to 92.2 µM), for the others: top-dose activity change, negative = less growth, actives largely listed as inhibitors; S. pombe RE007 Vpr strain, BacTiter-Glo ATP luminescence, 24 h; AID 651644, 2012; active = well fitted falling curve with a large enough effect; inconclusive = small, poorly fitted or top-dose-only effect; inactive = no such curve, though single readings can be large or run the other way; note: % is set by controls: 0 for no effect and ±100 for the full control effect; nearly all actives have a fitted effect of over 50% in size
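Fission yeast RE007 carrying one integrated HIV-1 vpr copy, seeded at OD 0.01 in PMG+AL medium with 23 nL pinned compound. Grown 24 h at 30 degrees; viability read by BacTiter-Glo luminescence after 5 min.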
LmPK inhibitor = qHTS Assay for Inhibitors of Leishmania Mexicana Pyruvate Kinase (LmPK). 290,000 compounds, 0.37% hits. purified LmPK, Kinase-Glo ATP luminescence, 1 h. Potency, µM (highest dose often 57.5 µM), inactives show at the top dose activity change, negative = inhibition, actives largely listed as inhibitors. Q27686; note: % is set by controls: 0 for no effect and ±100 for the full control effect
Target sequence (Q27686 whole entry, looked up): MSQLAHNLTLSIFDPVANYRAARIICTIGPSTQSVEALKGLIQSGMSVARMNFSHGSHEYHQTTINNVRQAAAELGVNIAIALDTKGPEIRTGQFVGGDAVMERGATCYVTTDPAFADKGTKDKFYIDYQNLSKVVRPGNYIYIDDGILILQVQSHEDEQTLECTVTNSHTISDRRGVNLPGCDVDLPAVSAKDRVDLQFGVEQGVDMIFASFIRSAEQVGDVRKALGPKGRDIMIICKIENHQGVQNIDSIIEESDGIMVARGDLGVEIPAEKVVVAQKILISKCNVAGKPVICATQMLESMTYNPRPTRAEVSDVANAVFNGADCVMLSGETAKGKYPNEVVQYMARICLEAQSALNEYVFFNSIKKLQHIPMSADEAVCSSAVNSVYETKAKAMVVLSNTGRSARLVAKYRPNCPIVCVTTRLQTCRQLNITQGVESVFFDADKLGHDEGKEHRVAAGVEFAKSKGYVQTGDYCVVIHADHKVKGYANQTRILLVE
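Pyruvate kinase activity monitored as ATP production (luciferase luminescence). Conditions: 0.1 nM enzyme, 0.5 mM PEP, 0.1 mM ADP, 1 h, RT; normalized against uninhibited and no-enzyme wells.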
SARS PLpro yeast = qHTS of Yeast-based Assay for SARS-CoV PLP. 330,000 compounds, 0.19% hits. S. cerevisiae expressing SARS-CoV PLpro, growth rescue. Potency, µM (series often up to 32.9 µM), inactives show top-dose activity, positive = growth rescue, usual class: activators; calls by dose curve; note: 0% is about no effect; nearly all actives have a fitted effect of over 55% in size
AMA1 RON2 block = qHTS for Inhibitors of AMA1-RON; Towards Development of Antimalarial Drug Lead: Primary Screen; AID 720542, 2013; AlphaScreen AMA1-biotinylated RON2 peptide binding; Potency, µM (series often up to 58.2 µM), for inactives: at the highest dose activity change, negative = inhibition, usual class: inhibitors; Plasmodium falciparum AMA1 (3D7) - RON2 peptide interaction; 360,000 compounds, 0.2% hits;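 note: 0% = vehicle wells and -100% = peptide control; nearly all actives have a fitted effect of over 45% in size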
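AMA1 (3D7) with his tag at 25 nM final met compounds first, then biotinylated RON2 peptide at 25 nM; detection used donor plus acceptor beads, 10 µg/mL apiece, read by AlphaScreen after 30 min at room temperature.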
Active calls of the source: *; ? = inconclusive; . = no result given; [ ] = remark or other dose. Most compounds without a hit are left out; they make up all but 0.81% or so of the library. Unless noted, calls come from the whole dose curve; as a rule, active = well fitted curve in the direction sought with a large enough effect; inconclusive = small, poorly fitted or top-dose-only effect, or another doubt; inactive = no such curve, though single readings can be large; an effect the other way counts as inactive or inconclusive. Potency is the fitted concentration of half-maximal effect.

SMILES | TbPYK inhibitor | RE007 growth inh | LmPK inhibitor | SARS PLpro yeast | AMA1 RON2 block
C/C(=N\NC(=O)c1csc(C)c1C)c1ccc(C)s1 | -10% | 1% | -3% | 7% | 17%
O=C1C(=C(I)I)c2ccccc2-c2ccccc21 | -31% | 14µM* | . | . | ?
CC(C)Cc1nnc(NC(=O)CCC(=O)N2CCCCC2)s1 | -1% | 9% | 0% | 17% | 0%
CC(C)Oc1ccc(CCc2n[nH]c(=S)n2-c2ccccc2)cc1 | ? | 7% | 14µM* | 11% | 49%
O=C1CC(SCc2nc3ccccc3[nH]2)C(=O)N1c1cccc(F)c1 (configuration not stated) | -7% | 32µM* | 2% | -26% | 25%
CC(=NNC(=S)N1CCN(c2ccccn2)CC1)c1nccs1 | ? | 35µM* | . | . | -60%
CC[C@@H]1OC(=O)C[C@H](O)[C@@H](C)[C@@H](O[C@H]2O[C@@H](C)[C@H](O[C@@H]3C[C@](C)(O)[C@H](O)[C@@H](C)O3)[C@@H](N(C)C)[C@@H]2O)[C@@H](C=O)C[C@@H](C)C(=O)/C=C/C(C)=C[C@@H]1CO[C@H]1O[C@@H](C)[C@H](O)[C@H](OC)[C@@H]1OC | 3% | . | . | . | .
Cc1ccc(O)c(N=Nc2nccs2)c1 | -21% | 18µM* | . | -8% | -15%
CC(C)CCC(=O)OC1CCC2C3CCC4=CC(=O)CC[C@]4(C)C3CC[C@]12C (some centres not stated) | 4% | . | . | . | .
Cc1ccc(NNC(N)=S)cc1Cl | -9% | ? | -2% | -5% | 46%
O=C(Nc1ccc2c(c1)OCCO2)c1coc2ccccc2c1=O | ? | -11% | 7.9µM* | -18% | 3%
COc1cccc(CN(C(=O)c2oc3cc(C)ccc3c2C)C2CCS(=O)(=O)C2)c1 (configuration not stated) | 2% | . | . | . | .
CCN(CC)CC(C)CNC(=O)c1cc(-c2ccc(Br)s2)nc2ccccc12 (configuration not stated) | -7% | . | . | . | .
CC(=O)c1ccc(-c2nc3ccccc3n2C)o1 | -24% | -15% | 16µM* | -9% | 0%
Cc1ccc(-n2c(-c3ccco3)n[nH]c2=S)cc1 | 6.3µM* | 7% | ? | 0% | 43%
CCOC(=O)CNC1CC(=O)N(c2ccc(Br)cc2)C1=O (configuration not stated) | 0% | 13µM* | -12% | -21% | 63%
Cc1ccc(NC(=O)CN2CCN(Cc3ccccc3)CC2)c(Br)c1 | 7% | -1% | -2% | 10% | 20µM*
Cc1ccc(N2C(=O)C3C4C=CC(CNC(=S)N5CCN(c6ccccc6)CC5)(O4)C3C2=O)cc1 (configuration not stated) | -16% | 5.6µM* | 9%[11.5 µM] | -13% | -23%
CN(CCCS(=O)(=O)[O-])c1ccc(/C=C/c2ccc3ccccc3[n+]2C)cc1 | -11% | -24% | -5% | -1% | -1%
CCOC(=O)c1cccc(Nc2ccc3cc(S(=O)(=O)N4CCCCC4)ccc3n2)c1 | -2% | . | . | . | .
C(=C\c1nc2ccccc2[nH]1)/c1ccccc1 | ? | 32µM* | 8.9µM* | -34% | 9%
CCCCCCn1c(-c2cccs2)n[nH]c1=S | 2.8µM* | -9% | -29% | -6% | 37%
Cc1ccc(C(=O)Nc2ncc(Cc3ccc(F)cc3)s2)o1 | -2% | 1% | -1% | 0% | 1%
CCOC(=O)c1c(C)[nH]c(/C(C)=N/O)c1C | 3% | -17% | -5% | -3% | 1%
O=S1(=O)C=C(Sc2nc3ccccc3s2)c2ccccc21 | 2% | 10µM* | -7% | -23% | 21%
SMILES | TbPYK inhibitor | RE007 growth inh | LmPK inhibitor | SARS PLpro yeast | AMA1 RON2 block
Oc1ccc2c(c1)OCC1(O)Cc3cc(O)c(O)cc3C21 (configuration not stated) | 11µM* | 2% | . | . | 13µM*
N/C(=N\N=C\c1cccc(O)c1)c1nonc1N | ? | -11% | 11µM* | -1% | 3%
O=C(c1ccc(Cl)s1)N1CCc2ccccc21 | -6% | ? | -15% | -6% | 5%
COc1ccc(S(=O)(=O)N(CCc2ccccc2)CC(=O)Nc2ccc(C)c(C)c2)cc1OC | 0% | . | . | . | .
CO/N=C(/C(=O)N[C@@H]1C(=O)N2C(C(=O)O)=CCS[C@H]12)c1csc(N)n1 | -7% | . | . | . | .
Cn1cccc1C(=O)C(=O)Nc1ccccc1 | ? | ? | 16µM* | -1% | 4%
CCCCn1c(-c2csc(C(C)C)c2)n[nH]c1=S | ? | -1% | ? | -15% | 36%
COC(=O)C1=C(C(=O)OC)[C@@H]2N(C)c3ccc(OC)cc3[C@@]23C[C@@H](C(=O)OC)N(S(=O)(=O)c2ccc(Br)cc2)C3=N1 | . | . | -2%[11.5 µM] | . | .
COc1ccc(C(=O)Oc2ccc(C)cc2)cc1S(=O)(=O)N1CCOCC1 | -11% | 4% | . | . | 4%
CC(C)OCCCn1c(-c2ccc(Br)cc2)c[nH]c1=S | ? | 9% | 13µM* | 0% | 11%
COc1ccc(-n2c(COc3ccccc3)n[nH]c2=S)cc1 | 11µM* | 17% | 5% | 4% | 93%
CCOc1ccc(-c2cn3ccccc3n2)cc1 | ? | ? | 13µM* | -3% | 0%
O=C(Nc1ccccc1C(=O)NCCCN1CCOCC1)c1ccc(F)cc1F | -7% | -16% | -6% | 3% | 7%
CCOC(=O)N1CCN(CCC(=O)c2ccc(Br)cc2)CC1 | 1% | 35µM* | -3% | -12% | -1%
Cc1ccc(S(=O)(=O)NCC2(c3ccccc3)CCN(C)CC2)cc1 | 1% | 2% | 5% | 2% | 40%
CCCc1cc(-c2n[nH]c(=S)n2CC(C)C)cs1 | ? | 23% | ? | -1% | 43%
CCc1cc(=S)n2c([nH]c3ccccc32)c1C#N | ? | -6% | -9% | -11% | 91%
